# Screening results from PubChem.
# NOD2-RIPK2 inh = blocks binding of human NOD2 to RIPK2. O43353. CHO BLA complementation NOD2-RIPK2, CCF4 ratio. inhibition, % at 4.98 µM. 0.38% of 360,000 active. AID 624267; in the data active = inhibition above about 21%
# Granule exo inh = blocks lytic granule exocytosis. TALL-104 LAMP-1 surface exposure, flow cytometry; cells stimulated with thapsigargin and PMA. 0.66% of 360,000 active. inhibition, % at 10 µM;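 active = inhibition above about 55%, limit read from the data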
# PRMT1 inh = PRMT1 (human) inhibition, primary screen. Q99873. recombinant PRMT1, activity-based probe fluorescence polarization. inhibition, % at 2.79 µM. 1.3% of 370,000 active. AID 652257;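 active = inhibition above about 21% made by adding two undisclosed values, limit read from the data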
# TLR4-MyD88 BLA = TLR4-MyD88 interaction inhibition in cells; O00206+Q99836; HeLa CL3-4 TLR4/MyD88 BLA complementation, FRET ratio; inhibition, % at 8.4 µM; 0.18% of 200,000 active; in the data active = inhibition above about 25%
# ABHD5 PLIN5 PPI = ABHD5-PLIN5 protein interaction inhibition; inhibition, % at 4 µM; Split G. princeps luciferase complementation, luminescence, 4 h; 0.78% of 360,000 active; Q00G26+Q8WTS1;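 active = inhibition above the mean inhibition across every tested compound plus 3 SD, cut at about 22% in these data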
# TLR9-MyD88 inh = inhibitors of human TLR9-MyD88 binding. 0.21% of 340,000 active. inhibition, % at 4.98 µM. CHO BLA complementation TLR9-MyD88, CCF4 FRET ratio. AID 504734;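 active = inhibition above the mean over all tested compounds plus 3 SD, cut at about 21% in these data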
# Target sequence (Q99836 whole entry, looked up): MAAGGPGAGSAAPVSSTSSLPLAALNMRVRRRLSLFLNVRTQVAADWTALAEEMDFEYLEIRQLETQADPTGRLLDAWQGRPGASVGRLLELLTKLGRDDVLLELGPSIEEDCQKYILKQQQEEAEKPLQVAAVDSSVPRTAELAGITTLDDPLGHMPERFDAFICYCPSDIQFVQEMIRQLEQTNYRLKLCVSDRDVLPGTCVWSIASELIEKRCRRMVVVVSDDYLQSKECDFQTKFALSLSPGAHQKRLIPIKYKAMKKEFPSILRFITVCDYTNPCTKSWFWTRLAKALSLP
# Target sequence (Q9NR96 whole entry, looked up): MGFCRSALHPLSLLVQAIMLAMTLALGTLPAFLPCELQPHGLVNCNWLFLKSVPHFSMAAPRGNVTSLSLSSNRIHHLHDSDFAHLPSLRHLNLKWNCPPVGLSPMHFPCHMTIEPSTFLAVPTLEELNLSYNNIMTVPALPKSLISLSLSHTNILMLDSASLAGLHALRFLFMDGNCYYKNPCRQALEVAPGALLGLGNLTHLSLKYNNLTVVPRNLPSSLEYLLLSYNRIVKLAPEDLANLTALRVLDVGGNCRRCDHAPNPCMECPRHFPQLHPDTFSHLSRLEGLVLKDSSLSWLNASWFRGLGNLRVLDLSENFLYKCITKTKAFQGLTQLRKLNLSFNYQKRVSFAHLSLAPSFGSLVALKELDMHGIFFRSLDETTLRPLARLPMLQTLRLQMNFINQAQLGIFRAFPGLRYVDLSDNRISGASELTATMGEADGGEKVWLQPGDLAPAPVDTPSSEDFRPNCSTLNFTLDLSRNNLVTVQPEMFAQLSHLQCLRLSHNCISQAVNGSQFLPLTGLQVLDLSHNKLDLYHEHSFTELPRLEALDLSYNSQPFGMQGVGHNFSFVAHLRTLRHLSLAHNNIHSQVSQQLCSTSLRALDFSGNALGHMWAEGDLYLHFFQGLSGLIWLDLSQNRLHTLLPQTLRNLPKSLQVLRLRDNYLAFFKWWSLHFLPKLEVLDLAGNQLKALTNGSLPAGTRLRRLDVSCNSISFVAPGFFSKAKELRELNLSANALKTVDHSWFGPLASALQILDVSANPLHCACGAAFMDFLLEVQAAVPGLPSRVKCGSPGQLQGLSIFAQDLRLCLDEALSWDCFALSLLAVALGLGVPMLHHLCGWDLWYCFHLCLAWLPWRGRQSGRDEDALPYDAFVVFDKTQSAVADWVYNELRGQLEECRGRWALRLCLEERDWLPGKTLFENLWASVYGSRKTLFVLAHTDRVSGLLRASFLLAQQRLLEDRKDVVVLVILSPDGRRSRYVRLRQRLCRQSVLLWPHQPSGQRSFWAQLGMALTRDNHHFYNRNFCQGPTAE
# Numbers stand for hits; n = inactive; u = inconclusive; x = not tested or not shown. An excerpt weighted towards active compounds, which were near 2.6% of everything screened.
SMILES,NOD2-RIPK2 inh,Granule exo inh,PRMT1 inh,TLR4-MyD88 BLA,ABHD5 PLIN5 PPI,TLR9-MyD88 inh
Cc1cccc(Cn2cc(CN3CC(N(C)CCCOC(=O)c4cc5ccccc5o4)CS3(=O)=O)nn2)c1 (configuration not stated),x,x,n,x,x,x
CNc1n[nH]c(=S)s1,n,n,n,x,n,n
CCN1/C(=C\c2ccc3cc(C)ccc3[n+]2CC)Sc2cc(C)c(C)cc21,n,73,n,n,n,n
O=c1[nH]c(=O)n(C2OC(CO)C(O)C2O)cc1F (configuration not stated),n,n,x,x,n,n
COC(=O)c1cc(C)nc(Sc2ccccc2N)n1,x,x,25,x,x,x
COc1ccc(S(=O)(=O)N2CCN(c3ccccc3)CC2)cc1OC,n,n,n,x,n,x
CC(C)c1nnc(NC(=O)c2nc(S(=O)(=O)Cc3ccccc3F)ncc2Cl)s1,x,x,n,x,x,x
O=C(OCc1ccccc1)N1Cc2ccnnc2CC1c1ccccc1-c1ccc(C(F)(F)F)cc1 (configuration not stated),x,x,n,x,x,x
O=C(O)c1ccc(CSc2ccccn2)cc1,n,n,n,n,n,n
Nc1nonc1-n1nnc(C(=O)N/N=C/c2cccnc2)c1CSc1ccc(Cl)cc1,n,62,n,x,n,n
COc1ccc(S(=O)(=O)NC(=O)C2(C)CCN2C(=O)CC2CCCC2)cc1 (configuration not stated),n,n,n,x,n,x
Cc1ccc(/C=C2\SC(=S)N(CC3CCCO3)C2=O)o1 (configuration not stated),n,n,23,x,n,n
CCC1=NN(C(=O)C(=O)Nc2ccc(Br)cc2)C(O)(C(F)(F)F)C1 (configuration not stated),n,n,n,n,n,n
CC1=NN(c2ccccc2)C(=O)/C1=C\C=C\c1ccccc1,n,n,n,x,22,x
C=CCn1c(SCC(=O)NC2CCCCC2)nc2ccccc2c1=O,n,n,n,n,n,n
O=C(/C=C/c1ccco1)NC(=S)Nc1ccccc1O,n,n,21,n,n,x
O=C(NCC1CCCO1)c1ccc2c(c1)N(Cc1ccccc1)C(=O)CS2=O (configuration not stated),n,n,24,n,n,n
COc1ccc(S(=O)(=O)N2CCN(c3cnccn3)CC2)cc1OC,n,n,21.4,x,n,n
Oc1ccc(Nc2nc3ccccc3nc2Nc2ccc(O)cc2)cc1,n,n,x,n,57,n
O=C1Cn2nnc(-c3ccccc3)c2C2c3cc(Br)ccc3CCN12 (configuration not stated),x,x,n,x,x,x
Cc1ccc2c(c1)sc(C)[n+]2CCCS(=O)(=O)[O-],n,n,62,n,n,n
O=C(/C=C/c1ccccc1Cl)c1ccc(O)cc1,n,n,n,x,n,n
Cc1cc(O)ccc1N/C=C/c1onc(C)c1[N+](=O)[O-],n,n,33,n,n,n
O=C(N[C@H](C(=O)N1CCC[C@H]1C(=O)NCc1ccccc1)c1ccccc1)c1ccc(Cl)cc1Cl,x,x,n,x,x,x
O=C(CSc1nc2ccccc2c(=O)[nH]1)Nc1ccc(S(=O)(=O)N2CCCC2)cc1,n,n,23,n,n,n
SMILES,NOD2-RIPK2 inh,Granule exo inh,PRMT1 inh,TLR4-MyD88 BLA,ABHD5 PLIN5 PPI,TLR9-MyD88 inh
O=[N+]([O-])c1cccnc1S(=O)(=O)c1ccccc1,n,u,n,x,22,n
CCOC(=O)C1(C)C=C(Nc2ccc(O)cc2)C(=O)N1c1ccc(O)cc1 (configuration not stated),n,n,33,n,n,n
Nc1nonc1-n1nnc(C(=O)N/N=C/c2ccc(Br)cc2)c1CSC1=NCCS1,n,n,n,n,n,n
Cc1ccccc1-c1ccc2c(c1)[C@@H]1C[C@H](N(C)CC3CCCCC3)[C@H]([C@H](C)O)CN1CC2,x,x,n,x,x,x
CCOC(=O)CCCNC(=O)OCCCN1CCC2(CCC(c3ccccc3)CC2)C1=O (configuration not stated),x,x,n,x,x,x
Cc1oc2c(O)c(O)ccc2c(=O)c1-c1cnn(-c2ccccc2)c1,n,n,26.3,n,n,n
CC(=O)Nc1cccc(C(=O)/C=C/c2cccs2)c1,n,n,n,n,22,n
CCOC(=O)C1CCN(C(=O)Nc2ccc3nc(-c4ccco4)c(-c4ccco4)nc3c2)CC1,n,n,x,n,30.7,n
COc1ccccc1CNC(c1ccccc1)c1ccccc1,n,n,n,x,n,n
CCOC(=O)NC(=O)/C(C#N)=C\Nc1sccc1C(=O)OC,n,n,56,n,n,n
O=C(O)Cn1c2c(c3ccccc31)CSc1ccc(Cl)cc1-2,n,n,78,x,23,n
COc1ccccc1CC(=O)N(Cc1ccccc1)c1cccc(C)c1,n,n,n,x,n,n
O=C(NCc1ccc(Cl)cc1)C1CCCN(c2ncccn2)C1 (configuration not stated),x,x,n,x,x,x
COc1ccccc1NC(=S)c1ccccc1,n,n,22.7,n,n,n
COc1ccccc1N1C(=O)C=C(Sc2nc(C)cc(C)n2)C1=O,n,n,24.2,x,n,x
Cc1[nH][nH]c(=O)c1C(c1ccc(-c2ccc(F)cc2)o1)c1c(C)[nH][nH]c1=O,n,n,22,n,n,n
Cn1cnc([N+](=O)[O-])c1Sc1nnc(-c2ccccc2)c(-c2ccccc2)n1,x,x,24.0,x,x,x
COc1cccc2cc(-c3ccnc(=S)[nH]3)oc12,x,x,x,n,x,x
Cc1nc(N2N=C(c3ccc(Cl)cc3)CC2c2ccco2)sc1C(=O)N(C)C (configuration not stated),n,n,n,n,22.4,n
CC(C)CCN(C)C1CCN(C(=O)Nc2ccc(Cl)cc2)CC1,x,x,n,x,x,x
COc1ccc(NC(=O)c2cc3ccccc3[nH]2)cc1,n,n,n,x,n,n
Cc1ccc2sc(C)[n+](CCCS(=O)(=O)[O-])c2c1,n,n,38,n,n,n
Cc1ccc(-c2nc3sc(C#N)c(N)n3c(=O)c2C#N)cc1,n,n,81,n,n,n
COC(=O)[C@]12C[C@H](CC(=O)N3CCC(c4ccccc4)CC3)C(=O)N(Cc3ccc4c(c3)OCO4)C1=C[C@H](C(C)(C)C)O[C@@H]2C,x,x,n,x,x,x
Nc1scc2c(C(=O)N/N=C/c3ccc(Cl)cc3)nn(-c3ccccc3)c(=O)c12,n,n,22,n,n,n
CCN(CC)c1cc(C)c2cc(NC(=O)c3ccccc3OC)ccc2n1,n,n,n,n,n,n
CN1C(=O)C(Cl)(Cl)C(=O)c2ccccc21,n,n,x,n,88,n
O=C(NC(O)C(=O)c1ccccc1)c1ccc(F)cc1 (configuration not stated),n,n,n,x,n,n
COC(=O)[C@@]1(Cc2ccc(F)cc2)[C@H]2C(CC(=O)C(=O)N3CCCC3)C(=O)C[C@H]2CN1C(=O)c1ccccc1 (some centres not stated),n,n,n,x,n,x
CCOc1cccc(-c2nn(-c3ccccc3)cc2/C=C(/C#N)C(=O)NCCCn2ccnc2)c1,n,68,n,n,n,n
